Laboratory results from PubChem BioAssay (EPA / NIEHS).
Results filed as inconclusive are left out. Active and inactive are the calls of the source. How the source made its calls: active means hit-call score of the fitted dose curve at least 0.9, where 1 is the maximum; inconclusive means response in the unintended direction; inactive means score below 0.9.

Experiments:
[1] = molecular target: rat Peripheral-type Benzodiazepine Receptor (PBR), Tspo (gene 24230) (UniProt P16257); assay: NVS_MP_rPBR: NovaScreen (NVS) Membrane Protein Assay for rat Peripheral-type Benzodiazepine Receptor (PBR) (AID 2283335)
How it was run: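 Competitive displacement of specific radioligand from rat kidney membrane PBR, read by filtration and scintillation after 1 h. Compounds first tested at 25 uM in duplicate, then in concentration series; signal loss relative to DMSO.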

[2] = molecular target: human Androgen Receptor (AR), AR (gene 367) (UniProt P10275); assay: NVS_NR_hAR: NovaScreen (NVS) Nuclear Receptor Binding Assay for human Androgen Receptor (AR) (AID 2283332)
How it was run: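 Actives from a duplicate 25 uM single-point screen went on to concentration series. Read-out after 20 h was scintillation counting of displaced radioligand in LnCAP extract, with DMSO as baseline.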

[3] = molecular target: Glucocorticoid receptor (Homo sapiens) (UniProt P04150); assay: NVS_NR_hGR: NovaScreen (NVS) Nuclear Receptor Binding Assay for human Glucocorticoid Receptor (GR) (AID 2283363);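 further: activity is loss of specific radioligand binding signal relative to DMSO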
How it was run: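 Single-readout cell-free binding: radioligand plus extracted receptor, 16-hour dosing, filter radiodetection; 25 uM duplicate primary, concentration series secondary.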

[4] = molecular target: human Peripheral-type Benzodiazepine Receptor (PBR), TSPO (gene 706) (UniProt P30536); assay: NVS_MP_hPBR: NovaScreen (NVS) Membrane Protein Assay for human Peripheral-type Benzodiazepine Receptor (PBR) (AID 2283331);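 further: hits reduce radioligand binding relative to DMSO baseline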
How it was run: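 Using human colon-derived membranes, this one-endpoint binding test reads radioligand loss by scintillation after 1 h. Screening started at 25 uM in duplicate, with positive and negative controls on every plate, and actives moved to dose series.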

PGR (gene 5241) = PGR (gene 5241) (UniProt P06401); assay: NVS_NR_hPR: NovaScreen (NVS) Nuclear Receptor Binding Assay for human Progestron Receptor (PR) (AID 2283360);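 further: active means loss of bound radioligand signal versus DMSO baseline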
How it was run: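 T47D lysate; tritiated or iodinated radioligand; scintillation count at 18 h. DMSO = negative control/baseline. Primary: 25 uM, duplicate. Secondary: concentration series for actives.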

[5] = NVS_IC_rCaBTZCHL: NovaScreen (NVS) Ion Channel Assay for Calcium Channel, Type L, Benzothiazepine Site (CaBTZCHL) (AID 2283337)
How it was run: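 Rat cortical membrane preparation incubated 1.5 h with compound and benzothiazepine-site radioligand; loss of filter-bound counts versus DMSO marks displacement. Initial duplicate testing at 25 uM, actives followed up in concentration series.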

[6] = molecular target: Estrogen receptor (Homo sapiens) (UniProt P03372); assay: NVS_NR_hER: NovaScreen (NVS) Nuclear Receptor Binding Assay for human Estrogen Receptor (ER) (AID 2283348)
How it was run: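 Radiodetection of ligand displacement in a lysate-based, cell-free format using MCF7 extracts, read at 18 hours. Duplicate 25 uM primary testing, then concentration series for actives.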

[7] = molecular target: rat Mineralocorticoid Receptor (MR), Nr3c2 (gene 25672) (UniProt P22199); assay: NVS_NR_rMR: NovaScreen (NVS) Nuclear Receptor Binding Assay for rat Mineralocorticoid Receptor (MR) (AID 2283355)
How it was run: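 Single-concentration duplicate screen (25 uM) of radioligand binding in adrenalectomized rat brain supernatant; scintillation detection 24 h after dosing. Positive and negative controls ran on each plate, and confirmed actives went to concentration-response.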

[8] = molecular target: Estrogen receptor (Homo sapiens) (UniProt P03372); assay: OT_ER_ERaERa_1440: Odyssey Thera (OT) 24-hour HEK293T Protein-Complementation Assay for Estrogen Receptor-alpha/-alpha Homodimer (AID 2283349);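 further: hits raise fluorescence above DMSO for agonists and antagonists alike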
How it was run: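 Stably transfected HEK293T; ERα LBD homodimer PCA. 24 h dosing, fluorescence intensity read, gain-of-signal vs DMSO.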

[9] = molecular target: Estrogen receptor (Homo sapiens) (UniProt P03372); assay: OT_ER_ERaERa_0480: Odyssey Thera (OT) 8-hour HEK293T Protein-Complementation Assay for Estrogen Receptor-alpha/-alpha Homodimer (AID 2283351);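 further: rise in fluorescence from reassembled reporter fragments on ERα LBD homodimer in nucleus or whole cell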
How it was run: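 HEK293T cells stably expressing a PCA pair of ER alpha LBD (residues 310-547) were dosed for 8 hours. The gain in fluorescence intensity, nuclear for agonists and whole-cell for antagonists, was measured by laser scanning cytometry against DMSO vehicle.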

[10] = molecular target: T1, Estrogen receptor (Homo sapiens) + Estrogen receptor beta (Homo sapiens) (UniProt P03372+Q92731); assay: OT_ER_ERaERb_0480: Odyssey Thera (OT) 8-hour HEK293T Protein-Complementation Assay for Estrogen Receptor-alpha/-beta Heterodimer (AID 2283352)
How it was run: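 Increase in mean fluorescence intensity, measured by laser scanning plate cytometry, reported ER-alpha/ER-beta LBD complementation in HEK293T cells after 8 h chemical exposure. DMSO served as baseline; basal signal is low, punctate and cytoplasmic.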

[11] = molecular target: Androgen Receptor/SRC-1 Co-activator, AR (gene 367) (UniProt P10275); assay: OT_AR_ARSRC1_0960: Odyssey Thera (OT) 16-hour HEK293T Protein-Complementation Assay for Androgen Receptor/SRC-1 Co-activator (AID 2283353);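 further: actives raise the signal above DMSO so potency reflects increased AR and SRC-1 complex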
How it was run: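 Endpoint is gain-of-signal N/C fluorescence ratio in the 488 nm channel versus DMSO, from at least 400 cells per image, measured 16 h post-dosing. Cells: HEK293T stably carrying split-Venus AR/SRC-1 complementation constructs.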

[12] = molecular target: T1, Estrogen receptor (Homo sapiens) + Estrogen receptor beta (Homo sapiens); assay: OT_ER_ERaERb_1440: Odyssey Thera (OT) 24-hour HEK293T Protein-Complementation Assay for Estrogen Receptor-alpha/-beta Homodimer (AID 2283356);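 further: heteromer of ER alpha and ER beta binding domains; hits raise reporter fluorescence and both agonists and antagonists give an increase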
How it was run: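 Heterodimerisation of ERα (aa 310-547) and ERβ (aa 263-489) ligand binding domains was tracked as fluorescence gain in stably transfected HEK293T cells following 24 h dosing, normalised to DMSO controls.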

[13] = molecular target: human Thyroid Receptor Alpha (TRa), THRA (gene 7067) (UniProt P10827); assay: NVS_NR_hTRa_Antagonist: NovaScreen (NVS) Nuclear Receptor Binding Assay for human Thyroid Receptor Alpha Antagonism (TRa) (AID 2283362);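 further: activity is loss of signal relative to DMSO baseline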
How it was run: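 Chemicals were first screened in duplicate at 25 uM, then actives were retested in concentration series. Binding to the extracted receptor was measured 1 h after dosing by AlphaLISA chemiluminescence, with decreased signal versus DMSO scored as activity.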

[14] = molecular target: bovine Estrogen Receptor (ER), ESR1 (gene 407238) (UniProt P49884); assay: NVS_NR_bER: NovaScreen (NVS) Nuclear Receptor Binding Assay for bovine Estrogen Receptor (ER) (AID 2283345);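 further: actives lower the bound radioligand count which means they displace the ER ligand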
How it was run: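 Scintillation counting of displaced radioligand gave the readout; bovine uterine membrane extract supplied the receptor. Measured 18 h post-dose, normalized to DMSO baseline. Single 25 uM duplicate screen preceded concentration-response follow-up.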

T1 sequence (P03372 whole entry, looked up, the tested form may be a part): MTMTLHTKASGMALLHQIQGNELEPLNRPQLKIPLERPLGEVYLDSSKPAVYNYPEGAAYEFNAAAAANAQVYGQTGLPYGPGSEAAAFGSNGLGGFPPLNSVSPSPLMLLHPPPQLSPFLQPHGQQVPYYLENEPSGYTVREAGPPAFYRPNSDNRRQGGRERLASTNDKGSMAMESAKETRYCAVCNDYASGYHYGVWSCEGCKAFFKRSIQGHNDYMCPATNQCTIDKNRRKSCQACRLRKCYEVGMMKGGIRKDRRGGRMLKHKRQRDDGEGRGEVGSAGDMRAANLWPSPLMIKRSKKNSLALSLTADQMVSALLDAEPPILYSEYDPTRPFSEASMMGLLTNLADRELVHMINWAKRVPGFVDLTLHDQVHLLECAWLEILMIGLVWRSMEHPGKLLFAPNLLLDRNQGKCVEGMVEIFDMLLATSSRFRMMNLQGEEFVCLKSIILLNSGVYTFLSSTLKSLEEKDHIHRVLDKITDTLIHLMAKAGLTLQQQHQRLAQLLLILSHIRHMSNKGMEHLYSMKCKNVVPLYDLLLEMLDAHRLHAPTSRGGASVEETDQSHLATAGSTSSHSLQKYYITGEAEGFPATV
T1 sequence (Q92731 whole entry, looked up, the tested form may be a part): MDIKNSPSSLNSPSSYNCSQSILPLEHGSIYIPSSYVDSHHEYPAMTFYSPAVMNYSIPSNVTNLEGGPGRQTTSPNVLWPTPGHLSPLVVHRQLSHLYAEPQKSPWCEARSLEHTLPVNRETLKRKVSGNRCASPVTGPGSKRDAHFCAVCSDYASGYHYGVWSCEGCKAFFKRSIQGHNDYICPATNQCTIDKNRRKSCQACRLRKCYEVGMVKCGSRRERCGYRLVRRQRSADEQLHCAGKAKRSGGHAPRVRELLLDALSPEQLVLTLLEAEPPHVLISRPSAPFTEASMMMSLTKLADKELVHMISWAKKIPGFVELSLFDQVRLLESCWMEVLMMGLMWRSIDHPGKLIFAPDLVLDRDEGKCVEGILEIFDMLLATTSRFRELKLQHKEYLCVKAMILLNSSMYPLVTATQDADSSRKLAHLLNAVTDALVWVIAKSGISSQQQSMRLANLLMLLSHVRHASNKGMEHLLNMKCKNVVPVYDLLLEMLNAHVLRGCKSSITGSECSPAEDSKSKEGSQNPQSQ
Estrogen receptor (Homo sapiens), sequence (P03372 whole entry, looked up, the tested form may be a part): as the sequence (P03372 whole entry, looked up, the tested form may be a part) above
bovine Estrogen Receptor (ER), ESR1 (gene 407238), sequence (P49884 whole entry, looked up): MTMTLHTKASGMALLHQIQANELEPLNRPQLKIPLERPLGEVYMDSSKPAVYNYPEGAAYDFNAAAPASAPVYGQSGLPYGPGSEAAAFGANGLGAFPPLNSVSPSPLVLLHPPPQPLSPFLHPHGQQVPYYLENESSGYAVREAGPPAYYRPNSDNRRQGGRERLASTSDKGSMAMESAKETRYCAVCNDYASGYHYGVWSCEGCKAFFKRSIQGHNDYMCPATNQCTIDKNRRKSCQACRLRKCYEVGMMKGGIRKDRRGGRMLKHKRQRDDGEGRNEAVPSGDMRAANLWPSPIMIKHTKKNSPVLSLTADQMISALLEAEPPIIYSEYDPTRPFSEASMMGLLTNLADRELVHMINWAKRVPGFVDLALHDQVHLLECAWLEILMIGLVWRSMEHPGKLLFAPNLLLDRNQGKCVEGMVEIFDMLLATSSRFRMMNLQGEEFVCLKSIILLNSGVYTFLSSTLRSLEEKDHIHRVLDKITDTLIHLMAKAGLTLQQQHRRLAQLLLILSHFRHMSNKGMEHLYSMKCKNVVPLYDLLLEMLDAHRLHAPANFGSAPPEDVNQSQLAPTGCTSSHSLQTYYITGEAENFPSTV
rat Peripheral-type Benzodiazepine Receptor (PBR), Tspo (gene 24230), sequence (P16257 whole entry, looked up): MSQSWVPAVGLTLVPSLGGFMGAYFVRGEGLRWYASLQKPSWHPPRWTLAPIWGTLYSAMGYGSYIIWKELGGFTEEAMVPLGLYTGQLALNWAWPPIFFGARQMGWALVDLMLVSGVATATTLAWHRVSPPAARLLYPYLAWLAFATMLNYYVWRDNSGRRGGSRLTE
PGR (gene 5241), sequence (P06401 whole entry, looked up): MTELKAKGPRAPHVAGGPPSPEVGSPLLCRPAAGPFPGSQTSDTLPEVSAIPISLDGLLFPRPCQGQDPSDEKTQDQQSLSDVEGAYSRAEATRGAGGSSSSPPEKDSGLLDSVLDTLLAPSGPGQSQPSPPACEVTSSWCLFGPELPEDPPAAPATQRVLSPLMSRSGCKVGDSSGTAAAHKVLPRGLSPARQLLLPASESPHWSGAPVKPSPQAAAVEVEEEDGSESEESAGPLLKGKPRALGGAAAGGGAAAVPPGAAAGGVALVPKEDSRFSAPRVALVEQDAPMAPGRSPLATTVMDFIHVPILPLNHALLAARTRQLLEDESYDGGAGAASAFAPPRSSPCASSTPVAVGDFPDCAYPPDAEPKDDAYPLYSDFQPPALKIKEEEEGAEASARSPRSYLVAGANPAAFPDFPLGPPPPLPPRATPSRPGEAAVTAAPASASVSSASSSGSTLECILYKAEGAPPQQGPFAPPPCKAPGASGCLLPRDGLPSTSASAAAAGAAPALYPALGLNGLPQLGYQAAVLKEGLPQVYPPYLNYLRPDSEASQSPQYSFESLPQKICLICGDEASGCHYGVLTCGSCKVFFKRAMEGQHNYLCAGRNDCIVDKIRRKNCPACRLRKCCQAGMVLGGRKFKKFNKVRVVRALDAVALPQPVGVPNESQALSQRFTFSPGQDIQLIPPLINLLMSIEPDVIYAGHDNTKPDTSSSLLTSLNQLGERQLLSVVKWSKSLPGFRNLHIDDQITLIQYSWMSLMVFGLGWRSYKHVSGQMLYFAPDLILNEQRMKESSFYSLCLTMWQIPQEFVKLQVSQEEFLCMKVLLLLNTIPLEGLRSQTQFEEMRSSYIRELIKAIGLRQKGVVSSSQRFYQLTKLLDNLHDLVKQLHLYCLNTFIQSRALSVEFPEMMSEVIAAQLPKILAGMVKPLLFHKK
Glucocorticoid receptor (Homo sapiens), sequence (P04150 whole entry, looked up): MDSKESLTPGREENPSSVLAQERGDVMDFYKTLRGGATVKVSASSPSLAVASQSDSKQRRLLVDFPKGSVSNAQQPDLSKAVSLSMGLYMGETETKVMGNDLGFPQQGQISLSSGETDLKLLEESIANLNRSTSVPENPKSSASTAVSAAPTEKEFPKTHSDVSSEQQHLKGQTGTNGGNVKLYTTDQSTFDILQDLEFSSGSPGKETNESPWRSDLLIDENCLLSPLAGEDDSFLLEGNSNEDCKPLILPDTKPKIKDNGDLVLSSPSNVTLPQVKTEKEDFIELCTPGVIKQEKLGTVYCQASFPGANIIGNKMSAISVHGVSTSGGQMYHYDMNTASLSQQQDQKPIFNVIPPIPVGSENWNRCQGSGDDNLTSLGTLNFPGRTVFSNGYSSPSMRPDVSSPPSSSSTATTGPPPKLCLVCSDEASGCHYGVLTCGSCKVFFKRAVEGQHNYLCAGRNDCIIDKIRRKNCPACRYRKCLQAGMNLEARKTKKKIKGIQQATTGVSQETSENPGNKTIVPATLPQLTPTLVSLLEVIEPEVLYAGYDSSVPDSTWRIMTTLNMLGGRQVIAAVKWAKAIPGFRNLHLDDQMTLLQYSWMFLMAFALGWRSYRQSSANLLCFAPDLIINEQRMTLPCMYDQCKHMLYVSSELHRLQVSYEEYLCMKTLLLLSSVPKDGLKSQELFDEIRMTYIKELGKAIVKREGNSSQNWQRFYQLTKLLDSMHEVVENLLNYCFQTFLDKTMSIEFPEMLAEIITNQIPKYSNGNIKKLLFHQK
Androgen Receptor/SRC-1 Co-activator, AR (gene 367), sequence (P10275 whole entry, looked up): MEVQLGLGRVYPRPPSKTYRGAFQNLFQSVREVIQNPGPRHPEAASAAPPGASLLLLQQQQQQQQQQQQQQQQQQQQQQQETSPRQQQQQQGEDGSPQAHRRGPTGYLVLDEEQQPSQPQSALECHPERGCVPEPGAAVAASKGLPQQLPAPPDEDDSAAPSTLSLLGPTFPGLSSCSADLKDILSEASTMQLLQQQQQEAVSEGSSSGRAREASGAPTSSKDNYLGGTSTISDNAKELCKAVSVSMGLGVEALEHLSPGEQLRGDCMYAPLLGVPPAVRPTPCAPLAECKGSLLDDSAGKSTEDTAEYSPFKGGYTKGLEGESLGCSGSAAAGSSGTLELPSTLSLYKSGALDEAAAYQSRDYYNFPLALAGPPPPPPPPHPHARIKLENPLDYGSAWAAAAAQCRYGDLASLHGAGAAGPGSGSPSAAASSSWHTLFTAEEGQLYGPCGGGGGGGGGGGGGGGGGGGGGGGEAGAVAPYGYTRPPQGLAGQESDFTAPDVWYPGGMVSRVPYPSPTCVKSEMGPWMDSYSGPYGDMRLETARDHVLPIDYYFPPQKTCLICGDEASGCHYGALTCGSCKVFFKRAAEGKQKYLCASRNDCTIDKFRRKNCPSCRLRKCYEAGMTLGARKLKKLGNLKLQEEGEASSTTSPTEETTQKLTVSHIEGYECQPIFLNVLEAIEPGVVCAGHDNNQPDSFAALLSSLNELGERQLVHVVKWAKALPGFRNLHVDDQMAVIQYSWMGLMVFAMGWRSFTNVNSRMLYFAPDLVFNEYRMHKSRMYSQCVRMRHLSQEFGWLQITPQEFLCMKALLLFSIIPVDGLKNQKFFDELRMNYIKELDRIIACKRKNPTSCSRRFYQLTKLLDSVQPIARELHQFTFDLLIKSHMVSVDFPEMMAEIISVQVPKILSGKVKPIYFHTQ
human Androgen Receptor (AR), AR (gene 367), sequence (P10275 whole entry, looked up): as above
human Peripheral-type Benzodiazepine Receptor (PBR), TSPO (gene 706), sequence (P30536 whole entry, looked up): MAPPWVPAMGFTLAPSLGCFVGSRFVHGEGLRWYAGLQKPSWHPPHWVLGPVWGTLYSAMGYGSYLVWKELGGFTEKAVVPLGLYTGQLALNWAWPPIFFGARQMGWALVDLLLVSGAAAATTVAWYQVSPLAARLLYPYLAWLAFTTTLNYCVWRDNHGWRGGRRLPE

## CC(C)(COCC1CO1)COCC1CO1 (stereo not given)
[1]
  outcome: inactive

## [Cl][Sn]([c]1ccccc1)([c]1ccccc1)[c]1ccccc1
[2]
  AC50: 746 nM (active)
[3]
  AC50: 3.31 µM (active)

## COCC(=O)N(c1c(C)cccc1C)[C@H](C)C(=O)OC
[4]
  outcome: inactive

## Cc1ccc(OP(=O)(Oc2ccc(C)cc2C)Oc2ccc(C)cc2C)c(C)c1
[4]
  AC50: 0.422 µM (active)
[1]
  AC50: 1.06 µM (active)

## CCOC(=O)CCN(SN(C)C(=O)Oc1cccc2c1OC(C)(C)C2)C(C)C
[4]
  AC50: 5.06 µM (active)
[1]
  AC50: 4.91 µM (active)

## Cc1ccccc1OP(=O)(Oc1ccccc1)Oc1ccccc1
[4]
  AC50: 1.28 µM (active)
[1]
  AC50: 0.284 µM (active)
PGR (gene 5241)
  outcome: inactive

## CCOP(=S)(OCC)O/N=C(\C#N)c1ccccc1
[4]
  outcome: inactive
[1]
  AC50: 16.2 µM (active)

## OC(Cc1ccccc1Cl)(Cn1[nH]cnc1=S)C1(Cl)CC1 (stereo not given)
[2]
  outcome: inactive
PGR (gene 5241)
  outcome: inactive

## Brc1ccc(Br)cc1
[5]
  outcome: inactive

## Cc1cc(C(C)(C)c2ccc(O)c(C)c2)ccc1O
[2]
  AC50: 2930 nM (active)
[1]
  outcome: inactive
[6]
  outcome: inactive
[7]
  outcome: inactive
PGR (gene 5241)
  AC50: 23.3 µM (active)
[3]
  AC50: 1.82 µM (active)

## CCOC(=O)C(SP(=S)(OC)OC)c1ccccc1 (stereo not given)
[4]
  AC50: 13.4 µM (active)
[1]
  AC50: 7.41 µM (active)
PGR (gene 5241)
  outcome: inactive

## CC1(C)[C@H](C(=O)O[C@H](C#N)c2cccc(Oc3ccccc3)c2)[C@@H]1/C=C(\Cl)C(F)(F)F
[1]
  outcome: inactive

## Nc1c(Oc2ccccc2)cc(O)c2c1C(=O)c1ccccc1C2=O
[2]
  outcome: inactive

## O=S1(=O)OC(c2cc(Br)c(O)c(Br)c2)(c2cc(Br)c(O)c(Br)c2)c2ccccc21
[4]
  AC50: 5.29 µM (active)
[6]
  outcome: inactive
[8]
  outcome: inactive
[9]
  outcome: inactive
[10]
  AC50: 15.2 µM (active)
[11]
  outcome: inactive
[12]
  outcome: inactive
[13]
  AC50: 4.18 µM (active)
[3]
  AC50: 0.426 µM (active)

## CCOP(=S)(OCC)SCS(=O)(=O)C(C)(C)C
[4]
  AC50: 12.9 µM (active)
[1]
  AC50: 2.02 µM (active)

## CCCCOP(=O)(CCCC)OCCCC
[4]
  AC50: 6.98 µM (active)
[1]
  AC50: 1.62 µM (active)

## O=C1c2ccccc2C(=O)C1C(=O)C(c1ccccc1)c1ccc(Cl)cc1 (stereo not given)
[1]
  outcome: inactive
[14]
  outcome: inactive
[6]
  AC50: 17.6 µM (active)
[8]
  outcome: inactive
[9]
  outcome: inactive
[11]
  outcome: inactive
[3]
  AC50: 3.72 µM (active)

## O=S(=O)(c1ccc(Cl)cc1)c1cc(Cl)c(Cl)cc1Cl
[14]
  outcome: inactive

## Oc1ccc(Cc2ccc(O)cc2)cc1
[6]
  outcome: inactive

## CC(C)(C)c1cc([N+](=O)[O-])cc(C(C)(C)C)c1O
[6]
  outcome: inactive

## O=c1oc2ccccc2c(O)c1C(CC(O)c1ccc(-c2ccc(Br)cc2)cc1)c1ccccc1 (stereo not given)
[14]
  outcome: inactive
[7]
  outcome: inactive
PGR (gene 5241)
  AC50: 23.9 µM (active)
[3]
  AC50: 7.76 µM (active)

## CC(=Cc1ccccc1)[N+](=O)[O-]
[6]
  outcome: inactive
[8]
  outcome: inactive
[9]
  outcome: inactive
[10]
  outcome: inactive
[11]
  AC50: 16.7 µM (active)
[12]
  outcome: inactive
